# In paper PMC7862700, “An all-to-all approach to the identification of sequence-specific readers for epigenetic DNA modifications on cytosine”:
# Key:
# Experiment in all cases: DAPPL (digital affinity profiling via proximity ligation, sequencing); 10 mM Tris-HCl pH 7.5, 50 mM NaCl, 1 mM DTT, 4% glycerol, room temperature, 30 min; GST-TFs on glutathione beads, 16-mer random dsDNA library, 0.1% formaldehyde crosslink after washing; high values mean tight binding
# [1] = biological target: T1, FEV (Homo sapiens, UniProt Q99581 1-238); conditions: protein: recombinant; tags: N-terminal GST; dsDNA, one strand shown
# T1 sequence: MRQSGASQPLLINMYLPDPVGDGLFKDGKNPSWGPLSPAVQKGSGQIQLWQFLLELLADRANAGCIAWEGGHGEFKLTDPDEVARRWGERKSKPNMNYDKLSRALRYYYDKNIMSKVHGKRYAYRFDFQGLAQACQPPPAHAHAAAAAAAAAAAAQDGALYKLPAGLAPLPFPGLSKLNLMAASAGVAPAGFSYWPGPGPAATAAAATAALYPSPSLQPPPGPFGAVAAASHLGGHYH
# Summary of the method: (§1)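 The binding signal reported is, for every hexamer, its read frequency for a factor over its read frequency for the tag-only sample. Reads came from pools of yeast-expressed, GST-fused human transcription factors on glutathione beads, barcoded with DNA and mixed with that sample, which were incubated with 200 nmole of a random double-stranded 16-mer DNA library in Tris/NaCl/DTT/glycerol buffer at room temperature for 30 min. After washing, the pools were crosslinked with 0.1% formaldehyde, proximity-ligated with BsaI/T4 ligase for 1 h at 37 °C, PCR-amplified and sequenced on an Illumina NextSeq500.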
# [2] = biological target: ETV5 (Homo sapiens, UniProt P41161 1-510); conditions: protein: recombinant; tags: N-terminal GST; dsDNA, one strand shown
# Summary of the method: as §1
# [3] = biological target: HSF1 (Homo sapiens, UniProt Q00613 1-529); conditions: protein: recombinant; tags: N-terminal GST; chain copies: 3; dsDNA, one strand shown
# Summary of the method: as §1
# [4] = biological target: T2, SPIC (Homo sapiens, UniProt Q8N5J4 1-248); conditions: protein: recombinant; tags: N-terminal GST; dsDNA, one strand shown
# T2 sequence: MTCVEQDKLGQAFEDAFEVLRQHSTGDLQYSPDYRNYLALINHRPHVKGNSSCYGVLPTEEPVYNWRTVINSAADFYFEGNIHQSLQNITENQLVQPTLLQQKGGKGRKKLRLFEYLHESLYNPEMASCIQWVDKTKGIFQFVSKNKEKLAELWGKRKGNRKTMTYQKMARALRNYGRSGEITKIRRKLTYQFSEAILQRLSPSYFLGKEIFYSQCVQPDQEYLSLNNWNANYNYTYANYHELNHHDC
# Summary of the method: as §1
# [5] = biological target: ELF4 (Homo sapiens, UniProt Q99607 1-663); conditions: protein: recombinant; tags: N-terminal GST; dsDNA, one strand shown
# Summary of the method: as §1
# [6] = biological target: T3, ELK4 (Homo sapiens, UniProt P28324-2 1-405); conditions: protein: recombinant; tags: N-terminal GST; dsDNA, one strand shown
# T3 sequence: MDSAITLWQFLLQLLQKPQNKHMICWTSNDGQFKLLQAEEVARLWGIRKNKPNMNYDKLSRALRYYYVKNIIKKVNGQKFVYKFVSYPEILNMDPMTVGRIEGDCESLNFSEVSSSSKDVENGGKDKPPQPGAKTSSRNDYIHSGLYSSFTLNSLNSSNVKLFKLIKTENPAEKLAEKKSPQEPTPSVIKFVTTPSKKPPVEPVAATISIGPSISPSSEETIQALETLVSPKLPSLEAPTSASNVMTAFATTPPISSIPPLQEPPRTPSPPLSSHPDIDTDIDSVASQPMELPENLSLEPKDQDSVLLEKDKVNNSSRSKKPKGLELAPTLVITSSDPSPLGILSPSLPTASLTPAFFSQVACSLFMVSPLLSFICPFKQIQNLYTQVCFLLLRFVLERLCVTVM
# Summary of the method: as §1
# [7] = biological target: T4, ETV2 (Homo sapiens, UniProt O00321 1-342); conditions: protein: recombinant; tags: N-terminal GST; dsDNA, one strand shown
# T4 sequence: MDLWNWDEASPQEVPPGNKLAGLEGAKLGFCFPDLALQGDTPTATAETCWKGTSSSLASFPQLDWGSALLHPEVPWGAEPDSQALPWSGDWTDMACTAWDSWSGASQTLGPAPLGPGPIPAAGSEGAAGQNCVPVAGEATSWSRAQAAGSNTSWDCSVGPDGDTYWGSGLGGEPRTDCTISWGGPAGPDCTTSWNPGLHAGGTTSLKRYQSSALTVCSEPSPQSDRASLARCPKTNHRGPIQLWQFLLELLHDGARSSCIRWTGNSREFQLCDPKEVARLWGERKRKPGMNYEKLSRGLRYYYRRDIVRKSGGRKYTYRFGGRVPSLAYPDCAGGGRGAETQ
# Summary of the method: as §1
# [8] = biological target: T5, ELF3 (Homo sapiens, UniProt P78545 1-371); conditions: protein: recombinant; tags: N-terminal GST; dsDNA, one strand shown
# T5 sequence: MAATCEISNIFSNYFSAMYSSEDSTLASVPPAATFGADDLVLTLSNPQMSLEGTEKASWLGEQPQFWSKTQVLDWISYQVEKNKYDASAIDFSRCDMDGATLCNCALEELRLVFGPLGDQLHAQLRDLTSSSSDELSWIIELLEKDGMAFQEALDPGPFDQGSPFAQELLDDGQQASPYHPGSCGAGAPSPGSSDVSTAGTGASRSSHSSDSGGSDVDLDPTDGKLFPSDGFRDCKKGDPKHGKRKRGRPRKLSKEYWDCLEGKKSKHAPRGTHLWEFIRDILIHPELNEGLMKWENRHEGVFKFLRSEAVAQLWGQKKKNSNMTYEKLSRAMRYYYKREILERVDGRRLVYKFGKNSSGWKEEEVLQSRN
# Summary of the method: as §1
# [9] = biological target: ETV1 (Homo sapiens, UniProt P50549 1-477); conditions: protein: recombinant; tags: N-terminal GST; dsDNA, one strand shown
# Summary of the method: as §1
# [10] = biological target: T6, ERF (Homo sapiens, UniProt P50548 1-548); conditions: protein: recombinant; tags: N-terminal GST; dsDNA, one strand shown
# T6 sequence: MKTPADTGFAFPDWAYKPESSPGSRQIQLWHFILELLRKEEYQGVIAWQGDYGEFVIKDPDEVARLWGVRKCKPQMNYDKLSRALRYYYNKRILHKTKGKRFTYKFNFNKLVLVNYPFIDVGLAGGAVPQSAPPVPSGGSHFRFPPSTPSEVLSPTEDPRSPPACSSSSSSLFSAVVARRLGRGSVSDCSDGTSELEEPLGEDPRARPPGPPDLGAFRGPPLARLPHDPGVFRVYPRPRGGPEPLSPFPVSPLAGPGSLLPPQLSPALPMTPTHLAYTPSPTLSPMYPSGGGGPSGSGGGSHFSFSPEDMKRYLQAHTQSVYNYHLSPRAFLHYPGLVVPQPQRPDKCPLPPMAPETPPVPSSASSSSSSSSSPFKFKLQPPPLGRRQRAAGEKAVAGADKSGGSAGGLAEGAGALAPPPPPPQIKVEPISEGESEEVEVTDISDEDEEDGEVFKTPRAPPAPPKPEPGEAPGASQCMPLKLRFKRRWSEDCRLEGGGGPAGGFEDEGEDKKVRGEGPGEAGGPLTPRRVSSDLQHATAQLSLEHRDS
# Summary of the method: as §1
# [11] = biological target: T7, ETV3L (Homo sapiens, UniProt Q6ZN32 1-361); conditions: protein: recombinant; tags: N-terminal GST; dsDNA, one strand shown
# T7 sequence: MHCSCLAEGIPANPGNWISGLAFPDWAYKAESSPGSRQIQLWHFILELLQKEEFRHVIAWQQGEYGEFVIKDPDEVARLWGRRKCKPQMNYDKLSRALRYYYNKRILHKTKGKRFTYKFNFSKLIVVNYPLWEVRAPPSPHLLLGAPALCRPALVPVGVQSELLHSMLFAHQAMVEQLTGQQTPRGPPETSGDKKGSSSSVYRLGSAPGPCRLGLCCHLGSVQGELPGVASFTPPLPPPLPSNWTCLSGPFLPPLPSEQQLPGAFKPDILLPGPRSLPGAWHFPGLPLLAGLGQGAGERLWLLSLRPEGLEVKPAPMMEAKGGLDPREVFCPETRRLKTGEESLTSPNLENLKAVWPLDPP
# Summary of the method: as §1
# [12] = biological target: T8, ETS2 (Homo sapiens, UniProt P15036 1-469); conditions: protein: recombinant; tags: N-terminal GST; dsDNA, one strand shown
# T8 sequence: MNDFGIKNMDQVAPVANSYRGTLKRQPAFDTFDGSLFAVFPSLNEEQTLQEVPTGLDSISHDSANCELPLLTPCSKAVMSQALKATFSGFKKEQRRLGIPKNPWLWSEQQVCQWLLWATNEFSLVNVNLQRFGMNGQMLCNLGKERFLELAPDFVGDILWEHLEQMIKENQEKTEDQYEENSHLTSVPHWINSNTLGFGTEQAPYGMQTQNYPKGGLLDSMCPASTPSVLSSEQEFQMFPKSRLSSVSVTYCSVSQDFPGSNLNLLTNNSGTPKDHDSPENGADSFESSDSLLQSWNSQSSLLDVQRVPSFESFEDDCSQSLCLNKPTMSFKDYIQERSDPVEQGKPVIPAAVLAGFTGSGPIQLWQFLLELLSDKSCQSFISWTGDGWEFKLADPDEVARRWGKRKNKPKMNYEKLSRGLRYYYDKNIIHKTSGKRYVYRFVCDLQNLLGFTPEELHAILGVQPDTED
# Summary of the method: as §1
# [13] = biological target: T9, SPDEF (Homo sapiens, UniProt O95238 1-335); conditions: protein: recombinant; tags: N-terminal GST; dsDNA, one strand shown
# T9 sequence: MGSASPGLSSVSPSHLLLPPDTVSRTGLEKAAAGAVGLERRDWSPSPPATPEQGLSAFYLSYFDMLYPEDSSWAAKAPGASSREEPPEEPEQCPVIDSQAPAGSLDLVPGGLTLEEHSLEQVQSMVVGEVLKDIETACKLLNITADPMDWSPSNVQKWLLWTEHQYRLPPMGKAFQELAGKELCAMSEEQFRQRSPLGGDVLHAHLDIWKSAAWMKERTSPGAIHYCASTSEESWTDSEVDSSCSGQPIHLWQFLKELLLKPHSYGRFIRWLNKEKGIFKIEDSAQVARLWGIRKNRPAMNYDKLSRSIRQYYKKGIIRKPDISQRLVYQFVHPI
# Summary of the method: as §1
# [14] = biological target: T10, ETV7 (Homo sapiens, UniProt Q9Y603 1-341); conditions: protein: recombinant; tags: N-terminal GST; dsDNA, one strand shown
# T10 sequence: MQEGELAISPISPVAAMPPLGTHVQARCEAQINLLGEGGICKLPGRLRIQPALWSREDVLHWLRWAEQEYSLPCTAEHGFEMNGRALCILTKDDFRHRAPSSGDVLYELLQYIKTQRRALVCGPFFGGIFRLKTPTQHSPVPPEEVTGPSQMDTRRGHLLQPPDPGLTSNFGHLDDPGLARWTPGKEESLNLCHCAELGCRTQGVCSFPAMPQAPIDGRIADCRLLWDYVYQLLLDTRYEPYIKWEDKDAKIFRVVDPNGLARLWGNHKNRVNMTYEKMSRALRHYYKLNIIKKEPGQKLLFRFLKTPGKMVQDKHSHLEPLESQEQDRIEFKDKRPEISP
# Summary of the method: as §1
# [15] = biological target: T11, ELF5 (Homo sapiens, UniProt Q9UKW6-2 1-255); conditions: protein: recombinant; tags: N-terminal GST; dsDNA, one strand shown
# T11 sequence: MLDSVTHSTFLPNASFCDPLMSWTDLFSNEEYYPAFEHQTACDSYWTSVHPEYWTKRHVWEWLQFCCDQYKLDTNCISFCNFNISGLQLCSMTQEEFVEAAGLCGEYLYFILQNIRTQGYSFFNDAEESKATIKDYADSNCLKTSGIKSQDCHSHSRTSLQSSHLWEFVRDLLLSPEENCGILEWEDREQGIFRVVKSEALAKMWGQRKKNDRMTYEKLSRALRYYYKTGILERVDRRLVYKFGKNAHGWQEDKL
# Summary of the method: as §1
# [16] = biological target: T12, ETV3 (Homo sapiens, UniProt P41162-2 1-143); conditions: protein: recombinant; tags: N-terminal GST; dsDNA, one strand shown
# T12 sequence: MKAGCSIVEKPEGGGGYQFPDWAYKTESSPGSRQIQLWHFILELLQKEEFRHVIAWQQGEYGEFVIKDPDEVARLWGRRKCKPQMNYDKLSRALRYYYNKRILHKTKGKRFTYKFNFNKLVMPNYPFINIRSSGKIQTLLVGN
# Summary of the method: as §1
# [17] = biological target: ETV6 (Homo sapiens, UniProt P41212 1-452); conditions: protein: recombinant; tags: N-terminal GST; dsDNA, one strand shown
# Summary of the method: as §1
# Sequence of HSF1 (Q00613 whole entry): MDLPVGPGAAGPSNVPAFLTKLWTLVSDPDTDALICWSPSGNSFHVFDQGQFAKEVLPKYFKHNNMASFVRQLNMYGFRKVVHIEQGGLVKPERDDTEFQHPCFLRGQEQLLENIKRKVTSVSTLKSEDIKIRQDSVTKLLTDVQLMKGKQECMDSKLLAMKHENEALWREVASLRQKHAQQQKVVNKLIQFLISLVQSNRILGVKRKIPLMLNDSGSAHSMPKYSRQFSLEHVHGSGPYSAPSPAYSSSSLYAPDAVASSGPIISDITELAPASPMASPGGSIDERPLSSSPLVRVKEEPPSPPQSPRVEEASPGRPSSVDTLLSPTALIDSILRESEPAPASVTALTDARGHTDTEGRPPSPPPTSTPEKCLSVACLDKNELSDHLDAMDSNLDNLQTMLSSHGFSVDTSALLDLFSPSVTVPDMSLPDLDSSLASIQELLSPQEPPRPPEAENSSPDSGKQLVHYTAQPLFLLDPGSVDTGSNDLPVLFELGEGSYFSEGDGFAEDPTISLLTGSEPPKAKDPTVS
# Sequence of ETV6 (P41212 whole entry): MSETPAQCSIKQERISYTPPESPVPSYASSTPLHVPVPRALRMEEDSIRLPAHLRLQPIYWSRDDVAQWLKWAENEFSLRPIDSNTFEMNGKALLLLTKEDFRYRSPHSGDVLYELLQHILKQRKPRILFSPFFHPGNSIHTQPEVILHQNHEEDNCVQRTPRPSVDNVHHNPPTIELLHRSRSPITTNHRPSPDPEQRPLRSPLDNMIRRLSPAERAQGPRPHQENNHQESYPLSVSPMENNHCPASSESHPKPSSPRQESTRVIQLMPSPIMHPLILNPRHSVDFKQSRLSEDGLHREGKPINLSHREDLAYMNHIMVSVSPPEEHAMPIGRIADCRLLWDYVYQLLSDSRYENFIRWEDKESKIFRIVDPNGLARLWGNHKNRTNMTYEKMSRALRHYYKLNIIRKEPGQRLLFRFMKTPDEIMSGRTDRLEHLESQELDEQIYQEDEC
# Sequence of ELF4 (Q99607 whole entry): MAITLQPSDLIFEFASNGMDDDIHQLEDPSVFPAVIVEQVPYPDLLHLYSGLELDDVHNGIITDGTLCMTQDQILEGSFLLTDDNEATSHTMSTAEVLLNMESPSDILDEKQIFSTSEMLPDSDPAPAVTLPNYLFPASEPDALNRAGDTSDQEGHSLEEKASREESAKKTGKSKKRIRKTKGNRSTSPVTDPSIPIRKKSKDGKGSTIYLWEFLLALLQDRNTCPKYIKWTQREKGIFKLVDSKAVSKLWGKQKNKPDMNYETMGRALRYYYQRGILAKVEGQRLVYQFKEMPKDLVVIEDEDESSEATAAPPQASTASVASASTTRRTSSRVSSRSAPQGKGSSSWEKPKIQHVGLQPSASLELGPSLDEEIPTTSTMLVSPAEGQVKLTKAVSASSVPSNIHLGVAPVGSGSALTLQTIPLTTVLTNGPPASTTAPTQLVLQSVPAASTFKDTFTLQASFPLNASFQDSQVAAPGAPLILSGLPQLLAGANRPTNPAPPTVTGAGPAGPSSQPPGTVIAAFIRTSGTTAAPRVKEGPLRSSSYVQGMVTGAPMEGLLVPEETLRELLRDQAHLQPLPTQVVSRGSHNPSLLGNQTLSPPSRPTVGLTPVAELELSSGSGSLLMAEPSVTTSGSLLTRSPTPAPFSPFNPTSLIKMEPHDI
# Sequence of ETV5 (P41161 whole entry): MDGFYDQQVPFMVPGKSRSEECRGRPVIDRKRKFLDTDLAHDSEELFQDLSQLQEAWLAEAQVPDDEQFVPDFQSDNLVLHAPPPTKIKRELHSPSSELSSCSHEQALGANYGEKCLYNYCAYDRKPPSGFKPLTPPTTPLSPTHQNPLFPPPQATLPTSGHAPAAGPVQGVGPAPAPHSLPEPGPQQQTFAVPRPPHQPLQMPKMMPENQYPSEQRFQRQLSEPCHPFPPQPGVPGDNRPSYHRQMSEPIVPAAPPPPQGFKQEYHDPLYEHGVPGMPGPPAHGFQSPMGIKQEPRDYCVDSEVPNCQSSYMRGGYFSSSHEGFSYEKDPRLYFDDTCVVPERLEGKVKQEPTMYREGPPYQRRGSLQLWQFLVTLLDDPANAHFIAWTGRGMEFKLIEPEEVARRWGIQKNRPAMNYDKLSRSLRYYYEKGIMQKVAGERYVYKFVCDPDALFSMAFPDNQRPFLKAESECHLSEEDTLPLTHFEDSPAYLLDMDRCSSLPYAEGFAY
# Sequence of ETV1 (P50549 whole entry): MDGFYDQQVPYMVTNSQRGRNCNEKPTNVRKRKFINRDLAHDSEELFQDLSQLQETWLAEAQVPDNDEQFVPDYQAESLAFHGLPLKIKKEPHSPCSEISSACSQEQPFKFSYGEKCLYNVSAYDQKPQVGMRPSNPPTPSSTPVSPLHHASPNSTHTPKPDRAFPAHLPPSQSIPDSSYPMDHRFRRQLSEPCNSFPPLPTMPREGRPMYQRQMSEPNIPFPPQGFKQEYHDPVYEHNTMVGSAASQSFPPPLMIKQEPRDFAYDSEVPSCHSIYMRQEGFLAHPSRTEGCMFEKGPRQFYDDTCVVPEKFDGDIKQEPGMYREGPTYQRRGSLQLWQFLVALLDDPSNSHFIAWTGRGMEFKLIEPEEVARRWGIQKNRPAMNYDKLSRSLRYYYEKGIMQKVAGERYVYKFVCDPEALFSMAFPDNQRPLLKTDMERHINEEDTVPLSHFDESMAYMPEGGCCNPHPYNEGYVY
sequence,measurement,setting,value
TGCAAC,binding signal,[1],"1.39 fold enrichment (6-mer frequency, TF over GST control)"
same,binding signal,[2],"1.3 fold enrichment (6-mer frequency, TF over GST control)"
same,binding signal,[3],"1.06 fold enrichment (6-mer frequency, TF over GST control)"
same,binding signal,[4],"1.19 fold enrichment (6-mer frequency, TF over GST control)"
same,binding signal,[5],"1.3 fold enrichment (6-mer frequency, TF over GST control)"
same,binding signal,[6],"1.46 fold enrichment (6-mer frequency, TF over GST control)"
same,binding signal,[7],"1.31 fold enrichment (6-mer frequency, TF over GST control)"
same,binding signal,[8],"1.42 fold enrichment (6-mer frequency, TF over GST control)"
same,binding signal,[9],"1.4 fold enrichment (6-mer frequency, TF over GST control)"
same,binding signal,[10],"1.31 fold enrichment (6-mer frequency, TF over GST control)"
same,binding signal,[11],"1.28 fold enrichment (6-mer frequency, TF over GST control)"
same,binding signal,[12],"1.28 fold enrichment (6-mer frequency, TF over GST control)"
same,binding signal,[13],"1.37 fold enrichment (6-mer frequency, TF over GST control)"
same,binding signal,[14],"1.19 fold enrichment (6-mer frequency, TF over GST control)"
same,binding signal,[15],"1.23 fold enrichment (6-mer frequency, TF over GST control)"
same,binding signal,[16],"1.32 fold enrichment (6-mer frequency, TF over GST control)"
same,binding signal,[17],"1.35 fold enrichment (6-mer frequency, TF over GST control)"
